TcdB inh: inhibitors of Clostridioides difficile toxin B glycohydrolase; inhibition, % at 9.99 µM; AID 652162; P18177; TcdB glycohydrolase enzymatic assay, plate reader; 350,000 tested, 0.24% active; in the data active = inhibition above about 10%
DUSP3 inh: inhibitors of human VHR1 phosphatase (DUSP3) | P51452 | inhibition, % at 13.3 µM | AID 1654 | recombinant VHR phosphatase, pNPP absorbance | 290,000 tested, 0.52% active; in the data active = inhibition above about 50%
PrPC surface inh: reduces human prion protein on the cell surface; P04156; cell surface PrPC, TR-FRET read-out; inhibition, % at 13.8 µM; 370,000 tested, 0.43% active; AID 720596; in the data active = inhibition above about 24%; note: 0% = median of the test wells and 100% = reference compound wells
PrPC TRFRET cf: confirmation of inhibitors of cell surface human prion protein. shares compounds with PrPC surface inh. 1,500 tested, 65% active. cell surface PrPC level, TR-FRET. inhibition, % at 13.8 µM; in the data active = inhibition above about 25%
LD9 cytotox: counter-screen for PrPc inhibitors: cytotoxicity in LD9 cells | shares compounds with PrPC surface inh | 1,500 tested, 29% active | inhibition, % at 13.8 µM | luminescence viability; in the data active = inhibition above about 9.5%
* = called active by the depositor; · = not tested or not shown. Hits are enriched below; roughly 0.82% of the tested compounds scored in any of these assays.

SMILES	TcdB inh	DUSP3 inh	PrPC surface inh	PrPC TRFRET cf	LD9 cytotox
O=C(NCc1cc(C(F)(F)F)ccc1Cl)c1cccc2c1C(=O)c1ccc(N3CCCCC3)cc1S2(=O)=O	1	·	-4	·	·
COc1cc(NC(=O)CCc2nnc3ccc(N4CCC5(CC4)OCCO5)nn23)cc(OC)c1	1	-15	6	·	·
COc1ccc(S(=O)(=O)N(C)C[C@H]2Oc3c(NC(=O)NC(C)C)cccc3C(=O)N([C@@H](C)CO)C[C@@H]2C)cc1	1	·	·	·	·
CCCNC(=O)CSc1nc(COc2ccccc2)nc2ccccc12	1	-13	29*	41*	-3
CCCOc1ccc(C2c3c(oc4cc(C)c(C)cc4c3=O)C(=O)N2CCCN(C)C)cc1 (configuration not stated)	3	25	3	·	·
C[C@@H]1CN([C@H](C)CO)C(=O)c2cc(NC(=O)c3ccccc3)ccc2O[C@@H](C)CCCCO[C@@H]1CN(C)S(=O)(=O)c1ccc(Cl)cc1	0	·	·	·	·
Cc1nnc(SCC(=O)c2c(N)n(Cc3ccccc3)c(=O)n(C)c2=O)n1C	1	16	2	·	·
CO[C@H]1CN(C)C(=O)c2cc(NC(=O)c3cnccn3)ccc2OC[C@H](C)N(C(C)=O)C[C@H]1C	0	·	·	·	·
CC(NC(=O)CN1CCN(c2ccccc2F)CC1)c1ccccc1 (configuration not stated)	2	29	-6	·	·
CSc1nc2c(c(-c3ccccc3)c1C#N)CCC2	·	·	9	·	·
CC(C)(C)OC(=O)CC[C@@H](C(=O)NCCCCCCCCCCC(=O)N1CCN(C(=O)OC(C)(C)C)CC1)n1cc(CCCCCNC(=O)OC(C)(C)C)nn1	2	·	4	·	·
O=C(NCc1ccccc1)c1ccc(Cl)cc1	2	14	7	·	·
CC(=O)N=c1sc2nc3ccccc3nc2n1N(C(C)=O)C(C)=O	·	14	28*	37*	3
O=C(Nc1ccc2c(c1)OCO2)c1cc(C2CCCN(C(=O)C3CCCCC3)C2)on1 (configuration not stated)	1	·	33*	24	-4
COc1ccc2c(c1)c(=O)oc1cc(O)ccc12	-1	12	8	·	·
COc1cc(C(=O)Nc2scc(-c3ccc(Br)cc3)c2C(=O)O)cc(OC)c1OC	0	3	56*	60*	-5
Cc1noc(/C=C/c2ccco2)c1S(=O)(=O)N1CCC(C(=O)N(C)Cc2ccccc2)CC1	·	26	-3	·	·
COc1ccc(C#Cc2ccc3c(c2)[C@H]2[C@H](CCN2C(=O)c2ccccn2)[C@@H](CO)N3)cc1	-1	·	·	·	·
COc1ccc(-c2nc3c(C)cc(Br)cn3c2Cc2cccc(Cl)c2)cc1OC	1	·	26*	62*	-5
CCN(CC)C(=O)CSC(Nc1ccc(F)cc1)=C(C#N)C#N	2	13	6	·	·
Cc1noc(C)c1NC(=O)N(C)C[C@H]1Oc2ccc(NC(=O)Nc3ccc4c(c3)OCO4)cc2CC(=O)N([C@H](C)CO)C[C@@H]1C	-3	·	·	·	·
CCOc1ccc(N2C(=O)CC(Sc3nc(-c4cccs4)cc(C(F)(F)F)c3C#N)C2=O)cc1 (configuration not stated)	·	41	25*	11	-4
COc1ccc(NC(=O)N(C)C[C@H]2Oc3c(NC(=O)NC(C)C)cccc3C(=O)N([C@@H](C)CO)C[C@@H]2C)cc1	-10	·	·	·	·
COc1ccc(S(=O)(=O)Nc2ccc3c(c2)C(=O)N([C@H](C)CO)C[C@@H](C)[C@H](CN(C)C(=O)Cc2ccccc2)OCCCC[C@H](C)O3)cc1	1	·	·	·	·
Cc1cc(Cl)ccc1OCC(=O)NCCOC(=O)Nc1sc(=S)n(C)c1C	2	-6	-5	·	·
SMILES	TcdB inh	DUSP3 inh	PrPC surface inh	PrPC TRFRET cf	LD9 cytotox
FC(F)(F)c1cccc(NC(=S)NNC(=S)Nc2cccc(C(F)(F)F)c2)c1	·	34	·	·	·
Cc1ccccc1NC(=O)Nc1ccc(C(F)(F)F)cc1	-6	31	30*	17	9
CCCC(=O)c1ccc(OCc2cn(CC(=O)c3ccc(O)cc3)nn2)cc1	0	·	28*	22	-1
C[C@H]1CN([C@@H](C)CO)C(=O)c2cc(NC(=O)Nc3ccc(C(F)(F)F)cc3)ccc2O[C@@H]1CN(C)C(=O)Nc1ccc(C(F)(F)F)cc1	-2	·	·	·	·
C[C@@H]1CN([C@@H](C)CO)C(=O)c2cc(Br)cnc2O[C@H]1CN(C)CC1CCCC1	0	·	·	·	·
CN(C)c1ccc2c(c1)[C@@H]1C[C@@H](CC(=O)NCc3ccc(Cl)cc3)O[C@H](CO)[C@@H]1O2	-44	·	·	·	·
COc1ccc(NS(=O)(=O)c2cccc(NC(=O)c3ccc(Cl)nc3)c2)cc1	0	26	18	·	·
COc1ccccc1C#Cc1cnc2c(c1)C(=O)N([C@@H](C)CO)C[C@@H](C)[C@H](CN(C)C(C)=O)O2	0	·	·	·	·
COc1ccc(S(=O)(=O)Nc2ccc3c(c2)C(=O)N([C@@H](C)CO)C[C@H](C)[C@@H](CN(C)S(=O)(=O)c2c(C)noc2C)OCCCC[C@H](C)O3)cc1	0	·	·	·	·
COc1ccc(NC(=O)c2cc(-c3cc(Cl)ccc3C)n[nH]2)cc1OC	4	·	25*	28*	15*
O=C(c1ccccn1)N1CC2(C1)[C@H](c1ccccc1)[C@@H](CO)N2C(=O)C1CCCC1	1	·	·	·	·
O=C(CNC(=O)N1CC(=O)Nc2ccccc21)Nc1ccccc1F	1	9	-1	·	·
Cc1csc(NC(=O)CSc2ncnc3ccccc23)n1	1	21	18	·	·
O=C(O)c1cc(O)c2c(c1)[C@H]([C@H]1c3cc(C(=O)O)cc(O)c3C(=O)c3c(O[C@@H]4O[C@H](CO)[C@@H](O)[C@H](O)[C@H]4O)cccc31)c1cccc(OC3O[C@H](CO)[C@@H](O)[C@H](O)[C@H]3O)c1C2=O (some centres not stated)	-51	·	91*	12	0
CCCC#Cc1ccc([C@H]2[C@H](CO)N3C(=O)CN(C(=O)NC4CCCC4)C[C@@H]23)cc1	0	·	·	·	·
O=C(N/N=C/c1ccc(O)cc1O)/C(=C/c1ccccc1)CCO	·	8	30*	32*	17*
CC(=O)c1sc(NC(=O)Cc2c(F)cccc2Cl)nc1C	0	20	41*	44*	-9
O=C(NCc1ccc(Cl)cc1)c1cccc(NC(=O)c2ccccc2)c1	-1	-7	32*	27*	-2
CC(=O)N1c2ccc(S(=O)(=O)N3CCCC(C(=O)Nc4cc(C)cc(C)c4)C3)cc2CC1C (configuration not stated)	0	-2	35*	58*	-5
CCN1/C(=C/c2ccc3cc(C)cc(C)c3[n+]2CC)Sc2cc(C)ccc21	-19	23	-6	·	·
CN1C(=O)c2cc(NS(C)(=O)=O)ccc2OC[C@H]2O[C@H](CC(=O)O)CC[C@H]21	0	·	·	·	·
CS(=O)(=O)N1CCN=C1SCc1ccc(Br)cc1	1	8	6	·	·
CCCC(=O)NC(c1ccc(OC)cc1)c1ccc2cccnc2c1O (configuration not stated)	1	20	27*	26*	32*
Cc1cc(NC2CCCCC2)nc2ccccc12	2	2	26*	17	4
Cc1cc(=O)oc2cc(OC(C)C(=O)NCCCn3ccnc3)ccc12 (configuration not stated)	1	18	0	·	·
C[C@@H]1CN([C@@H](C)CO)C(=O)c2cc(NS(C)(=O)=O)ccc2O[C@@H](C)CCCCO[C@H]1CN(C)C(=O)CCCN(C)C	0	·	·	·	·
CC[C@@H]1C[C@H]2CC[C@H](O2)[C@H](C)C(=O)O[C@@H](C)C[C@@H]2CC[C@@H](O2)[C@@H](C)C(=O)O[C@H](C)C[C@H]2CC[C@H](O2)[C@H](C)C(=O)O[C@@H](C)C[C@@H]2CC[C@@H](O2)[C@@H](C)C(=O)O1	1	·	39*	56*	55*
Cc1ccc2[nH]c3c(c2c1)CCCC3C(N)=O (configuration not stated)	0	8	5	·	·
CCC(=O)NC(c1ccc(OC)cc1)c1cc(Cl)c2cccnc2c1O (configuration not stated)	1	-18	-4	·	·
CCN1C(=O)C2(C(C(=O)c3cc4ccccc4o3)=C(O)C(=O)N2CCCN2CCOCC2)c2ccccc21 (configuration not stated)	0	-4	72*	99*	-8

Screening data deposited in PubChem BioAssay by several laboratories.
